In the assay the test system is Bacteroides uniformis. Description: growth AUC relative to DMSO control (median of replicates) (fraction); higher = more growth (less inhibition), active = hit call of the paper. To be noted: 20 µM; 24 h. The method, boiled down:
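Gut bacterial monocultures in mGAM were treated with 20 µM compound (1% DMSO) and grown anaerobically at 37 °C in round-bottom 96-well plates from OD600 0.05. OD600 was read hourly for 24 h, with the minimum OD set to 0. Area under the growth curve was normalised to the plate median of solvent-only wells, or to row and column medians on the industrial chemical plate. Each value is the median of three biological replicates, each grown on a separate day.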
For `CCC(C)(c1ccc(O)cc1)c1ccc(O)cc1`, the “growth AUC” value was 0.991 (inactive). On to `C[n+]1ccc(-c2cc[n+](C)cc2)cc1.O.[Cl-].[Cl-]`, for which the “growth AUC” value is 1.03 (inactive).

Turning to `C=CCC1=C(C)C(OC(=O)C2C(C=C(C)C)C2(C)C)CC1=O` (mixture of isomers), the “growth AUC” value is 0.936 (inactive). With `CCOP(=S)(OCC)SCS(=O)CC` (stereo unspecified), the “growth AUC” value is 0.994 (inactive). As for `CC1=C(C(=O)Nc2ccccc2)SCCO1`, the “growth AUC” value is 0.993 (inactive). Turning to `CC(C)Nc1nc(Cl)nc(NC(C)C)n1`, the “growth AUC” value was 1.02 (inactive). Regarding `CNC(=O)Oc1cc(C)cc(C(C)C)c1`, the “growth AUC” value was 1.04 (inactive). In the case of `C=CCN(CC=C)C(=O)C(Cl)Cl` it was 0.985 (inactive). With `CCS(=O)Cc1ccccc1OC(=O)NC` (stereo unspecified), the “growth AUC” value was 0.945 (inactive). In the case of `CNC1=C(c2cccc(C(F)(F)F)c2)C(=O)C(c2ccccc2)O1` (stereo unspecified) it was 0.972 (inactive); in that of `CC/C(=N\OC/C=C/Cl)C1=C(O)CC(C2CCOCC2)CC1=O` (stereo unspecified), 0.985 (inactive); in that of `CC(COc1ccc(Oc2ccccc2)cc1)Oc1ccccn1` (stereo unspecified), 0.994 (inactive). Take `COCCOC(=O)C(C#N)(C(=O)c1ccccc1C(F)(F)F)c1ccc(C(C)(C)C)cc1` (stereo unspecified): the “growth AUC” value was 0.942 (inactive).

On to `O=c1oc2ccccc2c(O)c1C1CC(c2ccc(OCc3ccc(C(F)(F)F)cc3)cc2)Cc2ccccc21` (mixture of isomers), for which the “growth AUC” value is 0.989 (inactive). Regarding `CN(C)C1CSSSC1.O=C(O)C(=O)O`, the “growth AUC” value is 1.23 (inactive). As to `OC(c1ccc(Cl)cc1)(c1ccc(Cl)cc1)C(Cl)(Cl)Cl`, the “growth AUC” value is 0.0202 (active).

(Values after the supplement of paper PMC12669032.)
